Each structure is given as a SMILES string. A number with no mark means an inactive call. Records with an inconclusive call do not appear. The source made the active and inactive calls. Unless noted, the call rests on the fitted dose curve.

Assay [1] is described as follows: qHTS assay to identify small molecule agonists of the sonic hedgehog signaling (Shh) pathway (AID 1259368).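 Further: NIH/3T3-derived 3T3Gli1-Luc cells carrying a stable Gli1-driven firefly luciferase reporter; series mostly up to about 92 µM; nearly all actives have a fitted effect of over 15% in size.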 Summed up:
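A Gli1 transcriptional response element controlled firefly luciferase in 3T3Gli1-Luc cells. Compounds and a positive control were added 4 hr after plating, and cells were incubated a further 24 hr at 37 C before luminescence detection.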

A short description of assay [2]: qHTS assay to identify small molecule antagonists of the sonic hedgehog signaling (Shh) pathway (AID 1259369). Further: nearly all actives have a fitted effect of over 45% in size. Further: potency means the concentration at half of the fitted maximal effect. Summed up: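 For antagonist detection, the reporter line received test compounds together with conditioned medium, incubated 24hr at 37 C, 5% CO2, then luminescence was recorded following 30min room-temperature luciferase reagent incubation.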
Background: Quantitative high-throughput screening tests each substance at several concentrations.

Assay [3] concerns the target Estrogen receptor beta (Homo sapiens) (UniProt Q92731). Put plainly: qHTS assay to identify small molecule agonists of the estrogen receptor beta (ER-beta) signaling pathway (AID 1259377; active means well fitted activation curve with a large enough effect in the signal ratio in the repeat runs, not every such curve was filed as active; the % refers to the signal ratio). In a few lines:
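Agonist mode cell assay in GripTite HEK293T cells expressing an ER-beta fusion that drives beta-lactamase from an Upstream Activator Sequence; 16 hr compound exposure at 37C, then 2 h LiveBLAzer B/G FRET substrate at room temperature, fluorescence read-out.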

A short description of assay [4]: qHTS assay to identify small molecule agonists of the androgen receptor (AR) signaling pathway in the presence of an antagonist - cell viability counter screen (AID 1259379; active means well fitted curve in the direction sought with a large enough effect in the repeat runs; an effect the other way counts as inactive or inconclusive;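 further: MDA-kb2 human breast cancer cells carrying an MMTV luciferase reporter; series mostly up to about 92 µM; nearly all actives have a fitted effect of over 25% in size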). In a few lines: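 Seed MDA-kb2 at 3,000 cells/well; incubate 5 hr, 37C, 0% CO2. Add nilutamide to 3.0uM final, then pin compounds at 15 concentrations. Incubate 16 hr. Add CellTiter-Fluor at 15 hr, read fluorescence after 1 hr.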

Assay [5] is described as follows: qHTS assay to identify small molecule agonists of the estrogen receptor beta (ER-beta) signaling pathway - cell viability counter screen (AID 1259380; active means well fitted curve in the direction sought with a large enough effect in the repeat runs; an effect the other way counts as inactive or inconclusive; further: nearly all actives have a fitted effect of over 30% in size; further: potency means the concentration at half of the fitted maximal effect). Summed up: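 CellTiter-Glo read, 30 min RT, same wells as bla assay; cells ER-beta-UAS-bla HEK293T; 16 hr compound, 37C; medium 2% charcoal-stripped FBS.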
The nature of assay [6]: qHTS assay to identify small molecule antagonists of the estrogen receptor beta (ER-beta) signaling pathway - cell viability counter screen (AID 1259382; active means well fitted curve in the direction sought with a large enough effect in the repeat runs; an effect the other way counts as inactive or inconclusive;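 further: HEK293T cells carrying ER-beta-UAS-bla reporter stimulated with estradiol; series mostly up to about 92 µM; nearly all actives have a fitted effect of over 55% in size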). Summed up: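 In this multiplexed counter screen, cells were seeded at 2,000 per well in medium with 2% charcoal-stripped FBS and incubated 6 hr before compound and 1nM final E2 were added. Sixteen hours later, ATP-based luminescence reported viability.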

Assay [7] is described as follows: qHTS assay to identify small molecule agonists or antagonists of the thyroid stimulating hormone receptor (TSHR) signaling pathway - wild type cell line counter screen (AID 1259384). In a few lines:
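Counter screen in untransfected Hek293: compounds (15-point titration, triplicate) plus phosphodiesterase inhibitor Ro20-1724 added after 18 h plating; 30 min RT. Intracellular cAMP via competitive d2/cryptate immunoassay, 1 h incubation.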

Assay [8] deals with Androgen receptor (Homo sapiens) (UniProt P10275). Briefly: qHTS assay to identify small molecule agonists of the androgen receptor (AR) signaling pathway in the presence of an antagonist (AID 1259381). Further: nearly all actives have a fitted effect of over 15% in size. In a few lines: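 Test compounds at 15 concentrations were incubated for 16hr with MDA-kb2 reporter cells in presence of 3.0uM nilutamide (final). Signal: ONE-Glo luciferase luminescence.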

Assay [9] deals with Estrogen receptor (Homo sapiens) (UniProt P03372). Briefly: qHTS assay to identify small molecule agonists of the estrogen receptor alpha (ER-alpha) signaling pathway in the presence of an antagonist (AID 1259383). Further: nearly all actives have a fitted effect of over 15% in size. Further: potency means the concentration at half of the fitted maximal effect. On activation: top concentration of the series differs between compounds. Summed up: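 Stably transfected VM7Luc4E2 reporter cells, kept 5 days in charcoal-stripped serum, received ICI-182,780 at 10.0nM final before compound addition. Following 22hr incubation at 37C and 5% CO2, luciferase signal was read by luminescence.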

Assay [10] concerns the target Estrogen receptor beta (Homo sapiens) (UniProt Q92731). Briefly: qHTS assay to identify small molecule antagonists of the estrogen receptor beta (ER-beta) signaling pathway (AID 1259378; active means well fitted inhibition curve with a large enough effect in the signal ratio in the repeat runs, not every such curve was filed as active; the % refers to the signal ratio). Summed up:
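Antagonist mode: compounds added to beta-lactamase reporter HEK293T ER-beta-UAS cells stimulated with E2 (1nM final), 16 hr at 37C. LiveBLAzer B/G FRET substrate, 2 hours room temperature, fluorescence read-out.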

Estrogen receptor (Homo sapiens), sequence (P03372 whole entry, looked up): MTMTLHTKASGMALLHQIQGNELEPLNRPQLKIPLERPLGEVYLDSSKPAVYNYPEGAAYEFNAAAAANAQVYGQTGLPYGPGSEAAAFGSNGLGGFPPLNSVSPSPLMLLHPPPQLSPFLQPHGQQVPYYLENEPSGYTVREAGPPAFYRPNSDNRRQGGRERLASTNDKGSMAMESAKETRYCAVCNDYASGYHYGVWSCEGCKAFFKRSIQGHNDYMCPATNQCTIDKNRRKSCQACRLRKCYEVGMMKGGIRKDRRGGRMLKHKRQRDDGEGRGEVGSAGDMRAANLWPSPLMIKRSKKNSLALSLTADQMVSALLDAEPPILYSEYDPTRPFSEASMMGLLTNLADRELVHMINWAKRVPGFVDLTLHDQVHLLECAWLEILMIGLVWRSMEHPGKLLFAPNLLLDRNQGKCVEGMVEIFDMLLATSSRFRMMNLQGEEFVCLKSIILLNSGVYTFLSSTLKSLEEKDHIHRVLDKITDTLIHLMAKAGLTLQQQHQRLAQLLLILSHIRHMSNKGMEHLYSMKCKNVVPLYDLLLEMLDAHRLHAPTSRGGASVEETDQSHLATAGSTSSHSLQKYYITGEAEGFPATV
Androgen receptor (Homo sapiens), sequence (P10275 whole entry, looked up): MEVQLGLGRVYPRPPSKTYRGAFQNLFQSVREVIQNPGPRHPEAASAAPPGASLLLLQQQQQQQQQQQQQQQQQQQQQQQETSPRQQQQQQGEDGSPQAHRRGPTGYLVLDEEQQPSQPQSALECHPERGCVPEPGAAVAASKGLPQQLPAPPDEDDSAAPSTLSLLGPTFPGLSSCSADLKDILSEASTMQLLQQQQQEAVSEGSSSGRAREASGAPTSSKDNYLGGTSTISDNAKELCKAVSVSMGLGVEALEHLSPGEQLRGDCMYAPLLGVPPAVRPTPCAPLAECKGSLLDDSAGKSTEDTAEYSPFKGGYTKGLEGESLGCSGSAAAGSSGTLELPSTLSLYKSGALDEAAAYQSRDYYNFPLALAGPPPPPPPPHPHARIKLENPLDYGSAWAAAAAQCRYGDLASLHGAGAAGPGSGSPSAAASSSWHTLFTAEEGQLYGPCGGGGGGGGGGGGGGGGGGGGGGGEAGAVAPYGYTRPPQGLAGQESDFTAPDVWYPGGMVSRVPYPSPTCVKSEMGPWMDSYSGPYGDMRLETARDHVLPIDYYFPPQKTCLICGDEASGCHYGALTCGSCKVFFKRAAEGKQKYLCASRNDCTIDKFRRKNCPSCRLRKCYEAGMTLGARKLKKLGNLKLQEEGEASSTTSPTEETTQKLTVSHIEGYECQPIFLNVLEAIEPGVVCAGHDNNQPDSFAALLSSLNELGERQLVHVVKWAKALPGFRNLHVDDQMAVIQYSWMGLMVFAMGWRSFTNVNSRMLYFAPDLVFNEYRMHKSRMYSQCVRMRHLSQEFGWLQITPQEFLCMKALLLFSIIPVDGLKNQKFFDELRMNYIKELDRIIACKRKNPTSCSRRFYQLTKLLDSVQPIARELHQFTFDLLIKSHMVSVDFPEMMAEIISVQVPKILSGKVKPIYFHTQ
Estrogen receptor beta (Homo sapiens), sequence (Q92731 whole entry, looked up, the tested form may be a part): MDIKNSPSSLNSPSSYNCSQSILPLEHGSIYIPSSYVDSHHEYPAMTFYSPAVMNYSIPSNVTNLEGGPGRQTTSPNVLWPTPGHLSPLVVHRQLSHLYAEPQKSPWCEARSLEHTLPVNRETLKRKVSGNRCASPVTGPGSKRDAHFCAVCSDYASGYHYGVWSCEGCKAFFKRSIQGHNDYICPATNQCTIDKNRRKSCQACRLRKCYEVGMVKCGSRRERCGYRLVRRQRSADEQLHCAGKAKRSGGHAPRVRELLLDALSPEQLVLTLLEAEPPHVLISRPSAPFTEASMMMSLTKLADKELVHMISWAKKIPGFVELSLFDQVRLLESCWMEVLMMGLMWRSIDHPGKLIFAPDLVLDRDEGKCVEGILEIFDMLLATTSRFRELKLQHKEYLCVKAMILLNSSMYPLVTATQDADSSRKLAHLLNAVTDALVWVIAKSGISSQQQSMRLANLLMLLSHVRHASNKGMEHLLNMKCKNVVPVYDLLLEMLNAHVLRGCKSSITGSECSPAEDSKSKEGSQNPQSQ

For `O=C(O)CBr`, the call in [1] and in assay [7] was inactive. Moreover, the Potency result in [2], in [3], in [4], in assay [5] and in assay [6] was “inactive” each time.
Regarding `CCOC(=O)NC(C)(C)Cc1ccc(Cl)cc1`, the outcome in [1] and in [7] was inactive. Further, the Potency result in assay [2], in assay [4], in assay [5], in assay [8], in [6] and in assay [9] was “inactive” throughout.
Consider `COP(=O)(O)OC`, for which the outcome in [1] and in [7] was inactive. Also, the Potency result in [2], in [4], in assay [5], in assay [8], in assay [6] and in [9] was “inactive” in each case.
For `Oc1ccc2c3c1O[C@H]1[C@@H](O)C=C[C@H]4[C@@H](C2)NCC[C@@]341`, the compound was classed as inactive in assay [1] and in [7]. Besides, the Potency in [2] is 1.99 µM (active). The Potency entry in [3], in assay [4], in assay [5] and in assay [6] was “inactive” in each case.
Regarding `C=C(Cl)CCl`, the result in assay [1] and in [7] was inactive. Besides, the Potency entry in assay [2], in assay [3], in assay [4], in assay [5], in assay [6] and in assay [9] was “inactive” in each case.
As to `O=C(Cl)/C=C/C(=O)Cl`, the compound was classed as inactive in [1]. Also, the Potency result in assay [2], in assay [3], in [4], in assay [5], in [8] and in assay [9] was “inactive” throughout.
As for `Cc1ccc(S(=O)(=O)N[C@@H](CCCCN)C(=O)CCl)cc1`, the call in assay [1] and in assay [7] was inactive. In addition, the Potency entry in assay [2], in assay [3], in assay [4], in [5], in [8] and in assay [6] was “inactive” throughout. Besides, in assay [9], the Potency result was “inactive”.
In the case of `O=S1(=O)OCCO1`, the compound was called inactive in assay [1] and in assay [7]. Further, the Potency result in assay [2], in assay [4], in assay [5], in [8] and in [6] was “inactive” in each case.
`CCOC(=O)Nc1cccc(OC(=O)Nc2ccccc2)c1`: the outcome in assay [1], in assay [10] and in [7] was inactive. For the same compound, the Potency entry in assay [2], in assay [4], in [5] and in assay [6] was “inactive” in each case. For the same compound, the Potency in assay [9] was 12.2 µM (active).
On to `CN(C)CCN(C)C`, for which the outcome in [1], in assay [10] and in [7] was inactive. The Potency result in [2], in assay [4], in [5], in [6] and in assay [9] was “inactive” each time.
As for `CCC1(c2ccccc2)C(=O)N(COC)C(=O)N(COC)C1=O`, the compound was called inactive in assay [1] and in [7]. For the same compound, the Potency entry in assay [2], in assay [4], in [5], in [8] and in assay [6] was “inactive” in each case.
With `O=c1[nH]c2ccccc2n1C1CCNCC1`, the outcome in assay [1] and in assay [7] was inactive. In addition, the Potency entry in assay [2], in [4], in [5], in [8], in assay [6] and in assay [9] was “inactive” throughout.
In the case of `BrCc1ccc(Br)cc1`, the outcome in [1] and in [7] was inactive. In addition, the Potency result in [2], in assay [4], in [5], in assay [8], in assay [6] and in [9] was “inactive” each time.
As to `ClCOCCl`, the result in [1], in [10] and in [7] was inactive. Moreover, the Potency entry in assay [2], in assay [4], in [5], in assay [6] and in assay [9] was “inactive” in each case.
Turning to `CCOP(=S)(OCC)SCCl`, the compound was classed as inactive in assay [1] and in assay [7]. In addition, the Potency entry in [2], in assay [4], in assay [5], in assay [8] and in assay [9] was “inactive” each time.
Regarding `COc1ccc2c(C(=O)c3ccc(Cl)cc3)c(C)n(CC(=O)O)c2c1`, the compound was classed as inactive in assay [1]. Moreover, the Potency result in [2], in assay [3], in assay [4], in assay [5] and in assay [6] was “inactive” in each case.
With `COc1cccc([C@@]2(O)CCCC[C@@H]2CN(C)C)c1`, the call in assay [1] and in assay [7] was inactive. The Potency entry in assay [2], in assay [4], in assay [5], in [8], in [6] and in assay [9] was “inactive” in each case.
For `NC1(c2ccccc2)CCCCC1`, the outcome in [1] and in assay [7] was inactive. For the same compound, the Potency result in assay [2], in assay [3], in assay [4], in [5] and in assay [9] was “inactive” each time.
Regarding `O=C(O)C(F)(F)C(F)(F)C(F)(F)C(F)(F)C(F)(F)C(F)(F)F`, the compound was classed as inactive in [1] and in assay [7]. Also, the Potency entry in [2], in assay [3] and in [4] was “inactive” each time. Besides, the Potency in [5] is 54.5 µM (active).
`O=CCCl`: the outcome in [1], in assay [10] and in assay [7] was inactive. Besides, the Potency result in assay [2], in [4], in assay [6] and in [9] was “inactive” throughout.

Source of the values: PubChem BioAssay (Tox21).
